Experimental data published in PubChem BioAssay (Tox21).
Calls of active or inactive are those of the source. A call without a number means that no potency is given here. Unless noted, calls follow the shape of the dose curve; as a rule, active = well fitted curve in the direction sought with a large enough effect in the repeat runs; inconclusive = weak or mixed curves; inactive = flat fitted curve, though single readings scatter.

Key:
[1] = qHTS assay to test for compound auto fluorescence at 535 nm (green) in HEK293 cells (AID 720680)
[2] = qHTS assay to test for compound auto fluorescence at 460 nm (blue) in HEK293 cell free culture (AID 720681)
How it was run: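 Compounds were added to cell-free DMEM with 10% FBS and fluorescence read directly. The blue channel used 405 nm excitation and 460 nm emission, with triamterene as the reference fluorophore.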

[3] = qHTS assay to test for compound auto fluorescence at 535 nm (green) in HEK293 cell free culture (AID 720682)
How it was run: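 Green-channel intensity (Ex/Em 485/535 nm) was recorded from compound-treated wells containing only DMEM with 10% FBS. Fluorescein provided the equivalency standard.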

[4] = qHTS assay to test for compound auto fluorescence at 590 nm (red) in HEK293 cell free culture (AID 720683)
How it was run: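 Cell-free wells of DMEM with 10% FBS received compound, and intrinsic fluorescence was read at excitation/emission 540/590 nm. Values expressed as equivalence to Rose Bengal sodium.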

[5] = qHTS assay to test for compound auto fluorescence at 590 nm (red) in HepG2 cell free culture (AID 720684)
How it was run: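 Compound was pinned into wells holding MEM with 10% FBS and no cells, and red fluorescence was read at Ex/Em 540/590 nm. Signal is expressed as auto fluorescence equivalency relative to Rose Bengal sodium.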

[6] = qHTS assay to test for compound auto fluorescence at 460 nm (blue) in HepG2 cell free culture (AID 720685)
How it was run: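 Compound (23 nL) or DMSO pinned into cell-free MEM with 10% FBS; blue fluorescence read at 405/460 nm excitation/emission, expressed as auto-fluorescence equivalency to triamterene.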

[7] = qHTS assay to test for compound auto fluorescence at 535 nm (green) in HepG2 cell free culture (AID 720686)
[8] = qHTS assay to test for compound auto fluorescence at 460 nm (blue) in HepG2 cells (AID 720687)
How it was run: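 HepG2 cells in MEM with 10% FBS, attached overnight at 37 C, were exposed to compound or DMSO for 1 hr at 37 C, 5% CO2. Blue fluorescence was read at 405/460 nm, with triamterene as reference fluorophore.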

[9] = biological target: Glucocorticoid receptor (Homo sapiens) (UniProt P04150); assay: qHTS assay to identify small molecule agonists of the glucocorticoid receptor (GR) signaling pathway (AID 720691; active = well fitted activation curve with a large enough effect in the signal ratio in the repeat runs, not every such curve was filed as active; inconclusive = weak or mixed curves, or effect the other way; inactive = no such curve, though single readings can be large or run the other way; the % refers to the signal ratio; also: potency is read from the fitted curve at half-maximal effect); conditions: GR-bla HeLa, beta-lactamase reporter ratio, 18 h; activation: at 62.4 µM (top of the series)
How it was run: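 Agonist mode in a HeLa line carrying a GRE-controlled beta-lactamase reporter. Compounds act for 18 h at 37 C before a 2 h room-temperature FRET substrate step and fluorescence reading.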

Sequence of Glucocorticoid receptor (Homo sapiens) (P04150 whole entry, looked up): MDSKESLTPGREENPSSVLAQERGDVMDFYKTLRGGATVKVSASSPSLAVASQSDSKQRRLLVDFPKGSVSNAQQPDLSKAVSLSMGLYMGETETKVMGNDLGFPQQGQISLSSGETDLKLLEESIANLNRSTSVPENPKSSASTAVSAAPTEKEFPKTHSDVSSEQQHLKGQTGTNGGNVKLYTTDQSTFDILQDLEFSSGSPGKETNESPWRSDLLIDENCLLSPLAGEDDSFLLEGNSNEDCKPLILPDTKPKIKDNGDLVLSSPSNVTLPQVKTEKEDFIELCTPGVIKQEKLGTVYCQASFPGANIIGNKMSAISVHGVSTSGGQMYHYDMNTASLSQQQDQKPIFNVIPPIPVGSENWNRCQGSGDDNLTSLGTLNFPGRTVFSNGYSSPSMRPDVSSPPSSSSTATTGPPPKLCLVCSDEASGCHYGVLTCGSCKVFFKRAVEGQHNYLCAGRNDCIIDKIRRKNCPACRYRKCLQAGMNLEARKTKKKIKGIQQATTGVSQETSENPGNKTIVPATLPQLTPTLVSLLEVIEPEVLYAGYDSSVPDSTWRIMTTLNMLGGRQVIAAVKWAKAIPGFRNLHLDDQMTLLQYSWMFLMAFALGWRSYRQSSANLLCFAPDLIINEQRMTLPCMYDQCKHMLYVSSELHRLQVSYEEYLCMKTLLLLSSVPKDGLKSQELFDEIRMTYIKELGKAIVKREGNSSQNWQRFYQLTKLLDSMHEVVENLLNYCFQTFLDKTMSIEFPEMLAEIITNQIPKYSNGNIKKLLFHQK

SMILES	Potency [1]	Potency [2]	Potency [3]	Potency [4]	Potency [5]	outcome [6]	Potency [7]	outcome [8]	Potency [9]
CC[C@]1(O)CC2CN(CCc3c([nH]c4ccccc34)[C@@](C(=O)OC)(c3cc4c(cc3OC)N(C)[C@H]3[C@@](O)(C(N)=O)[C@H](O)[C@]5(CC)C=CCN6CC[C@]43[C@@H]65)C2)C1 (stereo partly specified)	inactive	inactive	inactive	inactive	inactive	inactive	inactive	inactive	inactive
N[C@H](CCC(=O)O)C(=O)O	inactive	inactive	inactive	inactive	inactive	inactive	inactive	inactive	inactive
CCC(=O)O[C@]1(C(=O)CCl)[C@@H](C)C[C@H]2[C@@H]3C[C@H](F)C4=CC(=O)C=C[C@]4(C)[C@@]3(F)[C@@H](O)C[C@@]21C	inactive	inactive	inactive	inactive	inactive	inactive	inactive	inactive	0.7 nM (active)
COc1cc(Br)c(C[N+]2(CCOCCC3CCC4CC3C4(C)C)CCOCC2)cc1OC (stereo unspecified)	inactive	inactive	inactive	inactive	inactive	inactive	inactive	inactive	inactive
CCCCCCCCCCCCCCCCCC(=O)[O][Al]	inactive	inactive	inactive	inactive	inactive	inactive	inactive	inactive	inactive
COc1cc([C@@H]2c3cc4c(cc3C(O[C@@H]3O[C@@H]5COC(c6cccs6)O[C@H]5[C@H](O)[C@H]3O)C3COC(=O)[C@@H]32)OCO4)cc(OC)c1O (stereo partly specified)	inactive	inactive	inactive	inactive	inactive	inactive	inactive	inactive	3380 nM (active)
CC[C@@]1(O)C[C@H](O[C@H]2C[C@H](N(C)C)[C@H](O[C@H]3C[C@H](O)[C@H](O[C@H]4CCC(=O)[C@H](C)O4)[C@H](C)O3)[C@H](C)O2)c2c(cc3c(c2O)C(=O)c2c(O)cccc2C3=O)[C@H]1C(=O)OC	inactive	inactive	inactive	inactive	inactive	inactive	inactive	inactive	10700 nM [inconclusive] (active)
C[C@H](CCCC(C)(C)O)[C@H]1CC[C@H]2[C@@H]3CC=C4C[C@@H](O)CC[C@]4(C)[C@H]3CC[C@]12C	inactive	inactive	inactive	inactive	inactive	inactive	inactive	inactive	inactive
[O]=[Bi][O][Bi]=[O]	inactive	inactive	inactive	inactive	inactive	inactive	inactive	inactive	inactive
O=C(OCc1ccccc1)c1cccnc1	inactive	inactive	inactive	inactive	inactive	inactive	inactive	inactive	inactive
CCCCC(F)(F)[C@@]1(O)CC[C@H]2[C@@H](CC(=O)[C@@H]2CCCCCCC(=O)O)O1	inactive	inactive	inactive	inactive	inactive	inactive	inactive	inactive	inactive
C[C@H](/C=C/[C@H](C)C(C)(C)O)[C@H]1CC[C@H]2/C(=C/C=C3C[C@@H](O)C[C@H](O)C3)CCC[C@]12C	inactive	inactive	inactive	inactive	inactive	inactive	inactive	inactive	inactive
COc1ccc(C[C@H](C)NC[C@@H](O)c2ccc(O)c(NC=O)c2)cc1	inactive	inactive	inactive	inactive	inactive	inactive	inactive	inactive	inactive
CC(=O)O[C@]1(C(C)=O)CC[C@H]2[C@@H]3CCC4=CC(=O)CC[C@]4(C)[C@@]3(F)[C@@H](O)C[C@@]21C	inactive	inactive	inactive	inactive	inactive	inactive	inactive	inactive	37.9 nM (active)
CCC(C)[C@H]1O[C@]2(C=C[C@@H]1C)C[C@@H]1C[C@@H](C/C=C(\C)[C@@H](O[C@H]3C[C@H](OC)[C@@H](O[C@H]4C[C@H](OC)[C@H](NC(C)=O)[C@H](C)O4)[C@H](C)O3)[C@@H](C)/C=C/C=C3\CO[C@@H]4[C@H](O)C(C)=C[C@@H](C(=O)O1)[C@]34O)O2 (stereo partly specified)	inactive	inactive	inactive	inactive	inactive	inactive	inactive	inactive	inactive
CC(=O)OCC(=O)[C@@]12OC3(CCCC3)O[C@@H]1C[C@H]1[C@@H]3CCC4=CC(=O)C=C[C@]4(C)[C@@]3(F)[C@@H](O)C[C@@]12C	inactive	inactive	inactive	inactive	inactive	inactive	inactive	inactive	19 nM (active)
CN[C@@H]1[C@@H](O)[C@@H](O[C@@H]2[C@@H](O)[C@H](O[C@H]3O[C@H](CN)[C@@H](O)[C@H](O)[C@H]3O)[C@@H](N)C[C@H]2NC(=O)C(O)CN)OC[C@]1(C)O (stereo partly specified)	inactive	inactive	inactive	inactive	inactive	inactive	inactive	inactive	6010 nM (active)
CCOC(=O)O[C@]1(C(=O)COC(=O)CC)CC[C@H]2[C@@H]3CCC4=CC(=O)C=C[C@]4(C)[C@H]3[C@@H](O)C[C@@]21C	inactive	inactive	inactive	inactive	inactive	inactive	inactive	inactive	28.8 nM (active)
O=P(O)(O)OC(CO)CO	inactive	inactive	inactive	inactive	inactive	inactive	inactive	inactive	inactive
